Source: PubChem BioAssay

Columns and labels:
PEG-3 [1] = target: PEG-3 (UniProt Q6IN02); assay: inhibition of PEG-3 promoter-driven reporter – cell-based, HeLa, luciferase, CREF/GAPDH counter-screen panel, dose response (AID 624167); conditions: CREF/GAPDH counter-screens; HeLa PEG-Prom luciferase reporter, overnight, run 1, dose range 1, at 100 µM (top of the series) unless noted
PEG-3 [2] = target: PEG-3 (UniProt Q6IN02); assay: as above; conditions: CREF/GAPDH counter-screens; HeLa PEG-Prom luciferase reporter, overnight, run 2, dose range 1, at 100 µM (top of the series) unless noted
Rat fibroblasts (CREF) [3] = assay: as above; conditions: CREF/GAPDH counter-screens; run 1, dose range 1, at 100 µM (top of the series)
Rat fibroblasts (CREF) [4] = assay: as above; conditions: CREF/GAPDH counter-screens; run 2, dose range 1, at 100 µM (top of the series)
[5] = target: Tumor necrosis factor receptor superfamily member 10B (Homo sapiens) (UniProt O14763); assay: viability loss of caspase-8 NB7 cells with TRAIL – with/without TRAIL, luminescence panel, confirmation (AID 651596); conditions: NB7 neuroblastoma + caspase-8, TRAIL sensitization, NB7 Caspase-8, with TRAIL, mean of runs, at 10 µM, stronger effect = higher value
Tumor necrosis factor receptor superfamily member 10B (Homo sapiens), sequence (O14763 whole entry, looked up): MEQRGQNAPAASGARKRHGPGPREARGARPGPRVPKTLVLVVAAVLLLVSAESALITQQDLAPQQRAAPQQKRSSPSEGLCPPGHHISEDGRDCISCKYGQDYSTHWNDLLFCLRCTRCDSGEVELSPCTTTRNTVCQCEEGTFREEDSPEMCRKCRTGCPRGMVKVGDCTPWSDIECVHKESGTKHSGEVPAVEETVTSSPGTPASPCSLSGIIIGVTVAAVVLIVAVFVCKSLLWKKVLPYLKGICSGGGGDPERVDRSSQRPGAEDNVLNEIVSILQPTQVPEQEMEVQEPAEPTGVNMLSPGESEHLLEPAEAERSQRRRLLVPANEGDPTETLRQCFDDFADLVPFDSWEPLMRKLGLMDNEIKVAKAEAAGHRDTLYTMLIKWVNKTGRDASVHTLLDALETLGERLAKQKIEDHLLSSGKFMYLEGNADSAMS

[6] = as above; conditions: NB7 neuroblastoma + caspase-8, without TRAIL, NB7 Caspase-8, without TRAIL, mean of runs, at 10 µM
[7] = NFkB reporter suppression in cystic fibrosis bronchial cells – cell-based, uHTS hits, panel, cytotoxicity readout, dose response (AID 624344); conditions: CF bronchial epithelial cells, PAF-induced NFkB reporter inhibition, with PAF, run 1; at 79 µM (top of the series) unless noted
[8] = as above; conditions: CF bronchial epithelial cells, PAF-induced NFkB reporter inhibition, with PAF, run 2; at 79 µM (top of the series) unless noted

PEG-3, sequence (Q6IN02 whole entry, looked up): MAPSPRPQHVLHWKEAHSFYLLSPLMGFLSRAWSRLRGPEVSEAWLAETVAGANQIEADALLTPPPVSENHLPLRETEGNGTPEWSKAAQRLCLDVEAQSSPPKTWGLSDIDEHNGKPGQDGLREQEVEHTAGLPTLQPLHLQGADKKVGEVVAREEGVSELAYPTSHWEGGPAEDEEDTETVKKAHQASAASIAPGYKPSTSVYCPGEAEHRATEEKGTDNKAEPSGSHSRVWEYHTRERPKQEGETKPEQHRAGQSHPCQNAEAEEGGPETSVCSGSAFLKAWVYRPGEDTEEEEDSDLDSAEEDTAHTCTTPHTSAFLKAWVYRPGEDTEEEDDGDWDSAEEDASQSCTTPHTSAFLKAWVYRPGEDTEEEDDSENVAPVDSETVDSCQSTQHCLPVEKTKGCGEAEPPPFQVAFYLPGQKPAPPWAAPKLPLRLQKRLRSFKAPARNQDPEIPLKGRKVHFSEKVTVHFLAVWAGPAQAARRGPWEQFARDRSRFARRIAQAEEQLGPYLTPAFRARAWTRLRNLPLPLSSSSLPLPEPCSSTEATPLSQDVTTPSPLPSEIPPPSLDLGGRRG

Structure (SMILES)	inhibition (PEG-3 [1])	inhibition (PEG-3 [2]) [%]	inhibition (Rat fibroblasts (CREF) [3]) [%]	inhibition (Rat fibroblasts (CREF) [4]) [%]	activity [5] [%]	activity [6] [%]	inhibition [7] [%]	inhibition [8] [%]
CS(=O)(=O)Nc1cccc(NC(=O)C2Cc3c(-c4cccc(F)c4)ccnc3O2)c1 (stereo not given)	77.9% [run 1, dose range 1, at 50 µM]	85.4	17.8	29	75.5	73.2		
C(=Cc1cnc2ccccc2n1)c1ccc2c(c1)OCO2	94.6%	98.4	95.9	95.7	92.9	92.6		
C/C(=N/NC(=O)c1cc(C2CC2)[nH]n1)c1cccs1	92.3%	87.2	95.4	96.2	70.8	70.8		
COc1ccc(N(C(=O)CCl)C(C(=O)NC2CCCCC2)c2cccnc2)cc1 (stereo not given)	99.1%	102	97.1	94.1	99.5	98.7		
Cc1cc(C(=O)COC(=O)c2ccccc2O)c(C)n1Cc1cccs1	88.8%	94.8	94.6	87.5	95.7	95.5		
Cc1ccc2nc(NC(=O)c3ccccn3)sc2c1	99.4%	98.6	94.5	95.5	94	93.7		
Cc1ccc(-c2nc(-c3ccccn3)no2)cc1	99.3%	96	100	99.7	96.8	96.3		
O=C(CN1C(=O)c2ccccc2S1(=O)=O)c1ccc2c(c1)OCCCO2	98.1%	98.8	99.7	99.4	95.4	94.1		
CCOC(=O)Cc1csc(NC(=S)NC(=O)c2ccc(Cl)cc2)n1	77.7%	73.4	88	86.8	65.1	63.8		
COc1ccc(-c2nc(-c3ccccn3)no2)cc1	99.7%	96.8	99.9	99.4	96.7	95.7		
Clc1cccc(-c2nc(-c3ccccn3)no2)c1	89.2%	92.5	96.4	94.4	84.3	82.3		
CCOC(=O)c1cnc(Nc2nc3ccccc3o2)nc1C	85.5%	81.8	92	93	92.1	91.1		
O=c1c(Cl)c(N2CCCCC2)cnn1-c1nc2ccccc2[nH]1	96.7%	95	100	100	96.4	96.5		
CCCn1c(C)cc(C(=O)CN2C(=O)c3ccccc3S2(=O)=O)c1C	97.5%	98.9	91.2	92.1	60.1	62.3		
c1cc2c(cc1C1=NNC(=NC3CC3)SC1)OCCO2	98.9%	99	99.2	91.3	93.3	90.9		
COc1cc(/C=N/O)ccc1OCc1ccc(C(=O)O)cc1	88.6%	90.2	92	91.3	72.7	65.7		
O=C(Cn1ncc(Cl)c(Cl)c1=O)N1CCc2ccccc21	99.5%	98.6	96.2	95.5	99.5	99.6		

Structure (SMILES)	inhibition (PEG-3 [1])	inhibition (PEG-3 [2]) [%]	inhibition (Rat fibroblasts (CREF) [3]) [%]	inhibition (Rat fibroblasts (CREF) [4]) [%]	activity [5] [%]	activity [6] [%]	inhibition [7] [%]	inhibition [8] [%]
COc1ccc(/C=C/c2nc3ccccc3n2C)cc1	99.2%	97.5	100	99.9	97.2	97.1		
O=C(NCCc1ccccc1F)c1ccc2c(c1)OCCO2	98.5%	102	100	99.8	90.4	91		
NC(=O)c1nsc(C(=O)N(c2ccccc2F)C(C(=O)NCc2ccc(F)cc2)c2ccc(O)cc2)c1N (stereo not given)	101%	99.2					106	98.8
Cc1ccc(C(=O)NCCc2cccs2)cc1	92.3%	49.8			76.6	75.8		
COc1cccc(-c2nnc3n2N=C(C(C)(C)C)CS3)c1	98.1%	99					105	114
CS(=O)(=O)c1ccc2nc(NC(=O)CCS(=O)(=O)c3ccccc3)sc2c1	85%	92.7					98.1	97.7
CN(C)CCCN(C(=O)c1ccc(S(=O)(=O)N2CCc3ccccc3C2)cc1)c1nc2ccc(F)cc2s1	102%	98.9	99	98.9	48.5	17.1		
CCC1=C(CC2NCCc3ccccc32)CC2c3cc(OC)c(OC)cc3CCN2C1 (stereo not given)	97.6%	99					115	105
COc1ccccc1N(C(=O)CCl)c1cn(C(C)=O)c2ccccc12	98.1%	102			99.5	98.3		
CN(C)c1ccc(Nc2nc(N)c3ccccc3n2)cc1	97.9%	99.2	97.2	98	95.9	95.8		
COc1ccc(Nc2nc(-c3ccccc3)nc3ccccc23)cc1S(=O)(=O)N1CCOCC1	61.7%	59.1			33	25.6	97.7	106
CCOc1cc(/C=N/N=C(N)N)ccc1OCc1ccc(Cl)cc1	99.3%	98.5			70	96.9		
O=C(c1ccc(Cl)cc1)N1CCCCC(Sc2nnc(-c3ccc4c(c3)OCO4)o2)C1=O (stereo not given)	93.2%	67.1	98	85.5	75.8	72.6		
COCCn1c(C)cc(C(=O)COC(=O)c2ccccc2Br)c1C	95.9%	94.1			79.5	76.5		
O=S(=O)(Nc1cccc2cccnc12)c1ccccc1	81.7%	97.7					102	109
CC(=O)CSc1ccc(-c2nc3cc(C)c(C)cc3[nH]2)cn1	102%	101	95.4	95.4	89.6	88.5		
